For 35 compounds, composite z-score results are on record in PubChem BioAssay.

The target in one test is Pro-neuregulin-1, membrane-bound isoform (Homo sapiens) (UniProt Q02297). As to the kind of experiment: NRG1 binders on small-molecule microarrays, primary screen, psychiatric disease protein project, biochemical, small-molecule microarray, fluorescence 635/667 (AID 1075).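 Note: score combines 667 nm spot fluorescence with signal to noise.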 The conditions noted are these: NRG1 binding, 635 nm fluorescence, higher = more signal.
Sequence of Pro-neuregulin-1, membrane-bound isoform (Homo sapiens) (Q02297 whole entry, looked up, canonical isoform): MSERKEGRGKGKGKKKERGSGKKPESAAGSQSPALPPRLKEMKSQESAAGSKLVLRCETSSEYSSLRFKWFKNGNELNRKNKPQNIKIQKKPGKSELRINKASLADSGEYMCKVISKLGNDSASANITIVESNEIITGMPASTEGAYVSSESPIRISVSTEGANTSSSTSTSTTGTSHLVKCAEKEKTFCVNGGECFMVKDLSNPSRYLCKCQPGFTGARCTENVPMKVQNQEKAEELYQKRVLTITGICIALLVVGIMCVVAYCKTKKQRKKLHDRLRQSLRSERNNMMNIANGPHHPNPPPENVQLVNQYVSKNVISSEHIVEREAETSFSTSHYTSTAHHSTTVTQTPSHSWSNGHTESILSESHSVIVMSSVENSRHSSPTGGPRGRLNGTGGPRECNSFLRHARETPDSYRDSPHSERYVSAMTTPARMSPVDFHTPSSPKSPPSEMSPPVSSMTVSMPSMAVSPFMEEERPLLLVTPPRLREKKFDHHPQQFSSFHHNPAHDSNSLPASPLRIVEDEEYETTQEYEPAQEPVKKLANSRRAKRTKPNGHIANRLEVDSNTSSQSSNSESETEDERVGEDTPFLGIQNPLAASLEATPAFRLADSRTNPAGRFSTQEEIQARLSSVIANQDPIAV
The compound `COc1ccc([Si](C)(C)[C@H]2[C@H](CCO)O[C@@]3(C(=O)N(Cc4ccccc4)c4ccc(N(C=O)c5ccccc5)cc43)[C@@H]2C)cc1` registered a composite z-score of 0.929.
On the same count and under the same terms, with `CCCC[C@H]1OB(O)C[C@H]2C1=C(C)C[C@H]1C(=O)C=CC(=O)[C@H]12` the figure was 0.532; with `[N-]=[N+]=NCc1ccccc1[C@@H]1OC(c2ccc(OCCCO)cc2)=N[C@]1(Cc1ccccc1)C(=O)NCc1ccccc1`, 1.56.
Still for that read-out and setting: next, `COc1ccccc1CN1C(=O)c2ccccc2[C@](Cc2ccccc2I)(C(=O)NCCCN(C)C)[C@@H]1c1ccc(CO)cc1`: 0.683.
Still for that read-out and setting: with `CCCCCCc1nc(-c2ccc(OC)nc2)cc2c1[Si](C(C)C)(C(C)C)OC2` the figure was -0.151; with `CC(=O)n1cc(C(O)C2C=CC3C(=O)N(c4ccccc4)C(=O)C3N2Nc2ccccc2F)c2ccccc21` (stereo not given), 1.69; with `COc1ccc(NN2C(C(O)c3cc(C(F)(F)F)cc(C(F)(F)F)c3)C=CC3C(=O)N(C4CCCCC4)C(=O)C32)cc1` (stereo not given), 1.02.
`CC1CC/C=C\[C@H]2OC34C=CCN(c5ccc(Cl)cc5)C(=O)[C@H]3N(CCCO)C(=O)[C@]4(C)C2C(=O)O1` (stereo not given in full) showed a composite z-score of 1.38.
Still for that read-out and setting: next, `O=C1NC(=O)C2C1C=CC(C(O)c1cccc(O)c1)N2Nc1ccc(Cl)cc1Cl` (stereo not given): 1.08; `CCc1cccc(NC(=O)O[C@H]2[C@H](OC(=O)Nc3ccc4c(c3)OCO4)[C@H](OC(=O)Nc3ccc4c(c3)OCO4)[C@@H](OC)O[C@@H]2CO)c1`: 0.979; `C[N+](C)(C)CCCCCCNC(=O)[C@@H]1C[C@@H]2C(=O)N[C@@H](Cc3ccccc3)C(=O)N2[C@@H]1c1ccc(O)cc1`: 1.73.
Same read-out and setting: next, `CCN(CC)c1ccc(N2CC=CC34O[C@@H]5C=CCOC(=O)[C@@H]5[C@H]3C(=O)N(CCCO)[C@@H]4C2=O)cc1` (stereo not given in full): 0.986; `COCCCNC(=O)[C@@]1(Sc2ccc(C)cc2)CC(=O)N(C2CCCCC2)[C@@H]1c1ccc(CO)cc1I`: 1.56; `COCCOC(=O)N1C(=O)[C@@]2(c3cc(C#CC4(O)CCCCCC4)ccc31)[C@H](c1ccc(OCCO)cc1)N1[C@H](c3ccccc3)[C@H](c3ccccc3)OC(=O)[C@H]1[C@@H]2C(=O)N1CCCCCCC1`: 1.77.
On to `C=CC[C@@]12N=C(c3ccc(OCCCO)cc3)O[C@@H]1c1ccccc1N(Cc1ccccc1)C2=O`, for which the composite z-score came out at 1.44.
Same read-out and setting: with `C=C(CCCC)/C(=C/C[C@H](OC(C)=O)c1cccc(OCCO)c1)c1cc(C(=O)OC)ccc1OC` the figure was -0.578; with `O=c1cccc(-c2ccccc2C(F)(F)F)o1`, -0.168; with `COC(=O)[C@@]1(Cc2ccc(OC)cc2)[C@H]2c3cc(C(=O)N4CCCC4)n(CCc4ccc(OC)c(Br)c4)c3C[C@H]2CN1C(=O)c1ccccc1`, 2.17.
On the same count and under the same terms, next, `COc1ccc(CCNC(=O)[C@@H]2c3ccccc3C(=O)N(CC34CC5CC(CC(C5)C3)C4)[C@H]2c2ccc(CO)cc2)cc1`: 1.09; `CCCCC(=C=CC[C@@H](O)c1cccc(OCCO)c1)CCO`: -0.0951; `COC(=O)C1(CC(C)C)C=C2C(=C(C(C)C)C(=O)C2C)CN1` (stereo not given): 0.607.
Still for that read-out and setting: with `COCCOC(=O)N1C(=O)[C@@]2(c3cc(C#CCC(C(=O)OC)C(=O)OC)ccc31)[C@H](C(=O)N1CCCCCCC1)[C@H]1C(=O)O[C@H](c3ccccc3)[C@H](c3ccccc3)N1[C@@H]2c1ccccc1OCCO` the figure was 0.811.
Regarding `C=CCNC(=O)[C@H]1[C@@H]2C(=O)O[C@@H](c3ccccc3)[C@@H](c3ccccc3)N2[C@@H](c2ccc(O)cc2)[C@]12C(=O)Nc1ccc(C#CC3=CCCCC3)cc12`, the composite z-score turned out to be 0.0212.
On the same count and under the same terms, next, `C=CCC(OC(C)=O)[C@@H]1[C@@H](N(Cc2ccc(-c3cccc(C(F)(F)F)c3)o2)C(=O)c2cccc3ccccc23)c2cc(OCCCO)ccc2N1C(=O)c1ccc2ccccc2n1` (stereo not given in full): 0.0262.
Turning to `CCC[C@@H]1[C@@H](Sc2ccccc2)[C@@H](C(=O)O)[C@H](c2ccc(C)cc2)N1S(=O)(=O)c1ccc(C)cc1`, the composite z-score was determined as 1.15.

In a further test the test system is Neuregulin-1 EGF-like domain. As to the kind of experiment: binders of neuregulin-1 EGF-like domain, primary screen, biochemical, small-molecule microarray, 635 nm fluorescence (AID 1081).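 Note: binding of the protein to compounds printed on small-molecule microarray slides.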 The conditions noted are these: small-molecule microarray binding, higher = more signal.
In turn, `CC(=O)c1ccc(C(O)C2C=CC3C(=O)NC(=O)C3N2Nc2ccc(Cl)cc2Cl)cc1` (stereo not given) registered a composite z-score of 0.669.
Still for that read-out and setting: with `C=CCC(OC(C)=O)[C@@H]1[C@@H](N(Cc2cccc3ccccc23)C(=O)c2ccc(C)cc2)c2cc(OCCCO)ccc2N1C(=O)c1ccc2ccccc2n1` (stereo not given in full) the figure was 0.0751; with `COC(=O)[C@@H]1N=C(c2ccc(OCCCO)cc2)O[C@@H]1c1ccccc1CN=[N+]=[N-]`, 0.945.
Still for that read-out and setting: with `COc1ccc([Si](C)(C)[C@@H]2[C@@H](CCO)O[C@]3(C(=O)N(Cc4ccccc4)c4ccc(N5C(=O)c6ccccc6Oc6ccccc65)cc43)[C@H]2C)cc1` the figure was 0.671; with `COC(=O)[C@@]1(Cc2ccc(F)cc2)[C@H]2c3cc(C(=O)N(C)C)n(CCO)c3C[C@H]2CN1C(=O)c1ccccc1`, 1.06.
The same measure, in the same setting: next, `CC(C)(C)N1CC=CC23O[C@@H]4/C=C\CCCOC(=O)C4[C@H]2C(=O)N(CCCCCCO)[C@@H]3C1=O` (stereo not given in full): 0.781.
In the case of `C=C(CCCC)C(=O)CC[C@H](OC(C)=O)c1ccccc1OCCO`, the composite z-score is -0.0255.
The same measure, in the same setting: next, `COCCOC(=O)N1C(=O)[C@@]2(c3cc(C#CCC(C(=O)OC)C(=O)OC)ccc31)[C@H](C(=O)N1CCc3cc(OC)c(OC)cc3C1)[C@H]1C(=O)O[C@H](c3ccccc3)[C@H](c3ccccc3)N1[C@@H]2c1ccc(O)cc1`: 1.23.
Same read-out and setting: with `O=C(NCCO)C1=C[C@H](Oc2ccccc2I)[C@@H](O)[C@H](NCc2ccc(F)cc2)C1` the figure was -1.68; with `C=CCC(OC(C)=O)[C@@H]1[C@@H](N(Cc2cccc3ccccc23)C(=O)c2ccc(-c3ccccc3)cc2)c2cc(OCCCO)ccc2N1C(=O)c1ccc2ccccc2n1` (stereo not given in full), 0.037.
On the same count and under the same terms, next, `COc1ccc([Si](C)(C)[C@H]2[C@H](CCO)O[C@@]3(C(=O)N(Cc4ccccc4)c4ccc(N(C=O)c5ccccc5)cc43)[C@@H]2C)cc1`: 0.818.
In the case of `CCCC[C@H]1OB(O)C[C@H]2C1=C(C)C[C@H]1C(=O)C=CC(=O)[C@H]12`, the composite z-score came to 0.698.
Consider `[N-]=[N+]=NCc1ccccc1[C@@H]1OC(c2ccc(OCCCO)cc2)=N[C@]1(Cc1ccccc1)C(=O)NCc1ccccc1`, for which the composite z-score was 0.744.
For the compound `COc1ccccc1CN1C(=O)c2ccccc2[C@](Cc2ccccc2I)(C(=O)NCCCN(C)C)[C@@H]1c1ccc(CO)cc1`, the composite z-score is 1.19.
As to `CCCCCCc1nc(-c2ccc(OC)nc2)cc2c1[Si](C(C)C)(C(C)C)OC2`, the composite z-score was -0.769.
The same measure, in the same setting: next, `CC(=O)n1cc(C(O)C2C=CC3C(=O)N(c4ccccc4)C(=O)C3N2Nc2ccccc2F)c2ccccc21` (stereo not given): 1.02.
On the same count and under the same terms, next, `COc1ccc(NN2C(C(O)c3cc(C(F)(F)F)cc(C(F)(F)F)c3)C=CC3C(=O)N(C4CCCCC4)C(=O)C32)cc1` (stereo not given): 1.11; `CC1CC/C=C\[C@H]2OC34C=CCN(c5ccc(Cl)cc5)C(=O)[C@H]3N(CCCO)C(=O)[C@]4(C)C2C(=O)O1` (stereo not given in full): 1.64; `O=C1NC(=O)C2C1C=CC(C(O)c1cccc(O)c1)N2Nc1ccc(Cl)cc1Cl` (stereo not given): 0.275.
Take `CCc1cccc(NC(=O)O[C@H]2[C@H](OC(=O)Nc3ccc4c(c3)OCO4)[C@H](OC(=O)Nc3ccc4c(c3)OCO4)[C@@H](OC)O[C@@H]2CO)c1`: the composite z-score is 1.32.
Still for that read-out and setting: next, `C[N+](C)(C)CCCCCCNC(=O)[C@@H]1C[C@@H]2C(=O)N[C@@H](Cc3ccccc3)C(=O)N2[C@@H]1c1ccc(O)cc1`: 1.03; `CCN(CC)c1ccc(N2CC=CC34O[C@@H]5C=CCOC(=O)[C@@H]5[C@H]3C(=O)N(CCCO)[C@@H]4C2=O)cc1` (stereo not given in full): 0.391.
On the same count and under the same terms, with `COCCCNC(=O)[C@@]1(Sc2ccc(C)cc2)CC(=O)N(C2CCCCC2)[C@@H]1c1ccc(CO)cc1I` the figure was 1.26.
Same read-out and setting: with `COCCOC(=O)N1C(=O)[C@@]2(c3cc(C#CC4(O)CCCCCC4)ccc31)[C@H](c1ccc(OCCO)cc1)N1[C@H](c3ccccc3)[C@H](c3ccccc3)OC(=O)[C@H]1[C@@H]2C(=O)N1CCCCCCC1` the figure was 1.29; with `C=CC[C@@]12N=C(c3ccc(OCCCO)cc3)O[C@@H]1c1ccccc1N(Cc1ccccc1)C2=O`, 1.31; with `C=C(CCCC)/C(=C/C[C@H](OC(C)=O)c1cccc(OCCO)c1)c1cc(C(=O)OC)ccc1OC`, 0.131.
Consider `O=c1cccc(-c2ccccc2C(F)(F)F)o1`, for which the composite z-score was determined as 0.381.
Still for that read-out and setting: with `COC(=O)[C@@]1(Cc2ccc(OC)cc2)[C@H]2c3cc(C(=O)N4CCCC4)n(CCc4ccc(OC)c(Br)c4)c3C[C@H]2CN1C(=O)c1ccccc1` the figure was 1.44.
On the same count and under the same terms, next, `COc1ccc(CCNC(=O)[C@@H]2c3ccccc3C(=O)N(CC34CC5CC(CC(C5)C3)C4)[C@H]2c2ccc(CO)cc2)cc1`: 1.24; `CCCCC(=C=CC[C@@H](O)c1cccc(OCCO)c1)CCO`: 0.345.
In turn, `COC(=O)C1(CC(C)C)C=C2C(=C(C(C)C)C(=O)C2C)CN1` (stereo not given) displayed a composite z-score of 0.19.
`COCCOC(=O)N1C(=O)[C@@]2(c3cc(C#CCC(C(=O)OC)C(=O)OC)ccc31)[C@H](C(=O)N1CCCCCCC1)[C@H]1C(=O)O[C@H](c3ccccc3)[C@H](c3ccccc3)N1[C@@H]2c1ccccc1OCCO` yielded a composite z-score of 1.12.
On the same count and under the same terms, with `C=CCNC(=O)[C@H]1[C@@H]2C(=O)O[C@@H](c3ccccc3)[C@@H](c3ccccc3)N2[C@@H](c2ccc(O)cc2)[C@]12C(=O)Nc1ccc(C#CC3=CCCCC3)cc12` the figure was 1.18; with `C=CCC(OC(C)=O)[C@@H]1[C@@H](N(Cc2ccc(-c3cccc(C(F)(F)F)c3)o2)C(=O)c2cccc3ccccc23)c2cc(OCCCO)ccc2N1C(=O)c1ccc2ccccc2n1` (stereo not given in full), -0.393.
On the same count and under the same terms, with `CCC[C@@H]1[C@@H](Sc2ccccc2)[C@@H](C(=O)O)[C@H](c2ccc(C)cc2)N1S(=O)(=O)c1ccc(C)cc1` the figure was 1.34.
